Laboratory results published in PubChem BioAssay (Tox21).
Unmarked numbers belong to inactive results. The source made the active and inactive calls. Calls follow the shape of the dose curve; as a rule, active = well fitted inhibition curve with a large enough effect in the repeat runs (not every such curve was filed as active); inconclusive = weak or mixed curves; inactive = flat fitted curve, though single readings scatter.

The compounds below were run against Thyrotropin-releasing hormone receptor (Homo sapiens) (UniProt P34981) (assay: qHTS assay to identify small molecule antagonists of the thyrotropin-releasing hormone receptor (TRHR) signaling pathway (AID 1346877)). Details: TRHR-HEK293, TRH-induced calcium fluorescence, antagonist mode; series mostly up to 51.3 µM.
Description: National Center for Advancing Translational Sciences [NCATS]
NIH Chemical Genomics Center [NCGC]
U.S. Environmental Protection Agency [EPA]
National Institutes of Environmental Health Sciences [NIEHS]
National Toxicology Program [NTP]
U.S. Food and Drug Administration [FDA]
Thyrotropin-releasing hormone (TRH) receptor (TRHR) is a G-protein-coupled receptor which binds the tripeptide thyrotropin releasing hormone. TRHR is found in the brain and, when bound by TRH, acts (through phospholipase C) to increase intracellular inositol trisphosphate. It plays a crucial role in the anterior pituitary where it controls the synthesis and secretion of thyroid stimulating hormone and prolactin. The TRHR-Hek293 assay is a cell-based assay, and it has the potential to screen G protein-coupled receptors. A compound/drug can either activate (agonist) or suppress (antagonist) GPCRs that can be monitored by levels of intracellular calcium. In this assay, the Tox21 10K compound library was screened to identify potential TRHR antagonists.
Tox21 Assay Protocol Summary:
The TRHR-Hek293 cells were dispensed at 1500cells/4uL/well in 1536-well black-clear bottom plates using a Multidrop dispenser. After the assay plates were incubated at a 37 C/5% CO2 incubator for 18 hours, 4 uL of Dye-Loading Solution was added to each well. The plates were incubated at 37 C for 2 hours. For agonist mode, 23 nL of compounds dissolved in DMSO, positive controls or DMSO only was transferred to the assay plate by a pin tool. The fluorescence intensity in the plates was measured using FDSS 7000EX kinetic plate reader for 3 min at 1 sec intervals. For antagonist mode, 23 nL of compounds dissolved in DMSO, positive controls or DMSO only was transferred to the assay plate by a pin tool. After 5 min incubation at room temperature, 1 uL of TRH was added on the top of the cell/compound mixtures to achieve a final agonist concentration of 1 nM. The fluorescence intensity in the plates was measured using FDSS 7000EX kinetic plate reader for 3 min at 1 sec intervals. Each test compound was measured at 15 concentrations and in triplicates.
% is scaled to controls: 0 for no effect and ±100 for the full control effect.

Sequence of Thyrotropin-releasing hormone receptor (Homo sapiens) (P34981 whole entry, looked up): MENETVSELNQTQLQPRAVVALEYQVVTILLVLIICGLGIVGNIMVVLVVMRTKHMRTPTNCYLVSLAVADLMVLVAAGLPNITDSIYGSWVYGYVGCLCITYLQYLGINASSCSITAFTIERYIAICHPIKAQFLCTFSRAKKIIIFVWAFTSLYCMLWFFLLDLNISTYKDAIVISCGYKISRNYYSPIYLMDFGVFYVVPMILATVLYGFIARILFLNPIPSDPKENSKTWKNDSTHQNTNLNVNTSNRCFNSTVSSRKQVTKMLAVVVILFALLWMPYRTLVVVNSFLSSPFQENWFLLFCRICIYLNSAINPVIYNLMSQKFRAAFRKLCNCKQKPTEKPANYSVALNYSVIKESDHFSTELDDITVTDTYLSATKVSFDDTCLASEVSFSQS

Compound | outcome | activity, negative = inhibition
CC(C)=CCC/C(C)=C/C(=O)O | inactive | 
COCc1ccc(COC)cc1 | inactive | 
C=C(C)C(=O)OCCCCCCCCCCCCCCCCCC |  | -4.03% [at 10.5 µM]
NC(=S)Nc1cccc2ccccc12 |  | -0.447% [at 4.65 µM]
O=C1CC2(CCCC2)CC(=O)N1 | inactive | 
C=CC(=O)N1CCOCC1 | inactive | 
CC1(C)OC(=O)Nc2ccc(Br)cc21 | inactive | 
CC(C)COC(=O)c1ccccc1O | inactive | 
O=C1C(CCS(=O)c2ccccc2)C(=O)N(c2ccccc2)N1c1ccccc1 (stereo not given) | inactive | 
O=S(=O)(c1cccc2cnccc12)N1CCCNCC1 | inactive | 
CCC(C(=O)NC(N)=O)c1ccccc1 (stereo not given) | inactive | 
O=C(O)/C=C/c1ccc(/C=C/C(=O)O)cc1 | inactive | 
O=c1[nH]c(=O)n([C@H]2O[C@H](CO)[C@@H](O)[C@@H]2O)cc1/C=C\Br | inactive | 
CCCCCC[C@@H](CCC)C(=O)O | inactive | 
C=C(C)C(=O)OCCC(C)OC(=O)C(=C)C (stereo not given) | inactive | 
CCC(=O)c1cccc(Cl)c1 | inactive | 
OCC(CO)(CO)COCC(CO)(CO)CO | inactive | 
c1ccc2cnncc2c1 | inactive | 
CCCCOCC(C)OCC(C)O (stereo not given) | inactive | 
C[C@H]1O[C@@H](n2cc(F)c(=O)[nH]c2=O)[C@H](O)[C@@H]1O | inactive | 

Compound | outcome | activity, negative = inhibition
CCCOCC(C)OCC(C)O (stereo not given) | inactive | 
CC(C)c1cccc(O)c1 | inactive | 
CCCCC=O | inactive | 
CC(C)[N+](C)(C)CC(O)COc1cccc2ccccc12 (stereo not given) | inactive | 
Oc1ccc2c(c1)OC[C@@H](N1CCC(O)(c3ccc(F)cc3)CC1)[C@H]2O | inactive | 
NCC[C@H](O)C(=O)N[C@@H]1C[C@H](N)[C@@H](O[C@H]2O[C@H](CN)[C@@H](O)[C@H](O)[C@H]2O)[C@H](O)[C@H]1O[C@H]1O[C@H](CO)[C@@H](O)[C@H](N)[C@H]1O |  | 2.62% [at 0.194 µM]
O=C(O)c1ccccc1-c1ccc(C(F)(F)F)cc1 | inactive | 
NC(=O)c1ncn([C@@H]2O[C@H](CO)[C@@H](O)[C@H]2O)c1O | inactive | 
CCN(CC)S(=O)(=O)c1ccc(C(=O)O)cc1 | inactive | 
O=C(O)C1CCC1 | inactive | 
CC(CCO)CCCC(C)(C)O (stereo not given) | inactive | 
C(=C(c1ccccc1)c1ccccc1)c1ccccc1 | inactive | 
COc1ccc(N=[N+]([O-])c2ccc(OC)cc2)cc1 | inactive | 
Nc1ncnc2c1ncn2Cc1c(F)cccc1Cl | inactive | 
FC(F)(F)C(F)(F)C(F)(F)C(F)(F)C(F)(F)C(F)(F)C(F)(F)C(F)(F)C(F)(F)C(F)(F)F |  | 0.552% [at 4.65 µM]
CN(C)CCOC(c1ccc(Cl)cc1)c1ccccn1 (stereo not given) | inactive | 
CC(=O)CCc1ccc(O)cc1 | inactive | 
O=[N+]([O-])c1ccc(CCO)cc1 | inactive | 
CCC(C)(C)C1CCC(OC)CC1 (stereo not given) | inactive | 
CC(C=O)Cc1ccc(C(C)C)cc1 (stereo not given) | inactive | 
